Reference: PubChem BioAssay (NCI)
Compounds without any hit were thinned out: in the full panel of roughly 79,000, 15% have a hit. Values without a mark were called inactive. Active and inactive are the calls of the source. Cut-off read from the data, not from the text of the source: active = growth inhibition above about 70%; inactive = the rest.

What was measured:
[1] = NCI Yeast Anticancer Drug Screen. Data for the rad50 strain (AID 155);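 note: 0% = growth of vehicle-only cultures of the same strain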; conditions: S. cerevisiae rad50 strain growth inhibition, hits give high values
Procedure, shortened: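 Cells are treated with compound, grown, and their growth is then scored against vehicle-only cultures of the same repair-deficient yeast strain.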

[2] = NCI Yeast Anticancer Drug Screen. Data for the mec2-1 strain (AID 157); conditions: S. cerevisiae mec2-1 strain, hits give high values
Procedure, shortened: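 Yeast mec2-1 mutant treated with compound. Readout: growth inhibition vs vehicle controls.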

[3] = NCI Yeast Anticancer Drug Screen. Data for the sgs1 mgt1 strain (AID 161);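 note: 0% = growth of cultures given vehicle only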; conditions: S. cerevisiae sgs1 mgt1 strain, hits give high values
Procedure, shortened: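 Read-out: growth inhibition vs vehicle controls. Cells: mutant yeast strain deficient in DNA damage repair.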

[4] = NCI Yeast Anticancer Drug Screen. Data for the cln2 rad14 strain (AID 165);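 note: 0% = growth equal to vehicle treated cultures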; conditions: S. cerevisiae cln2 rad14 strain, hits give high values
Procedure, shortened: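 cln2 rad14 yeast strain; compound exposure; growth inhibition read vs vehicle controls.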

[5] = NCI Yeast Anticancer Drug Screen. Data for the bub3 strain (AID 167); conditions: S. cerevisiae bub3 mutant strain, hits give high values
Procedure, shortened: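 Part of a panel of yeast mutants defective in DNA damage repair or cell cycle regulation. Each strain is grown with compound, and inhibition is calculated relative to solvent-treated cultures.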

[6] = NCI Yeast Anticancer Drug Screen. Data for the mlh1 rad18 strain (AID 175); conditions: S. cerevisiae mlh1 rad18 strain growth inhibition, hits give high values
Procedure, shortened: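 Yeast w/ defined DNA-repair lesions; compound exposure; growth vs vehicle controls → % inhibition.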

[7] = at 5.0 µM (retest, dose inferred, filed as 0.5)
[8] = at 50.0 µM (retest, dose inferred, filed as 5.0)

Structure (SMILES)	growth inhibition [1, 7]	growth inhibition [1, 8]	growth inhibition ([1]; at 50.0 µM)	growth inhibition [2, 7]	growth inhibition [2, 8]	growth inhibition ([2]; at 50.0 µM)	growth inhibition [3, 7]	growth inhibition [3, 8]	growth inhibition ([3]; at 50.0 µM)	growth inhibition [4, 7]	growth inhibition [4, 8]	growth inhibition ([4]; at 50.0 µM)	growth inhibition [5, 7]	growth inhibition [5, 8]	growth inhibition ([5]; at 50.0 µM)	growth inhibition [6, 7]	growth inhibition [6, 8]	growth inhibition ([6]; at 50.0 µM)
CC1CC[N-]CC1.CC1CC[N-]CC1.CC1CC[N-]CC1.CC1CC[N-]CC1.CS(C)=O.CS(C)=O.[Cl-].[Cl-].[Cl-].[Cl-].[Pt+4].[Rh+3]	65%	96% (active)	95.5% (active)	58%	98% (active)	96.8% (active)	66%	98% (active)	96.3% (active)	44%	97% (active)	89.3% (active)	52%	96% (active)	97.9% (active)	69%	97% (active)	97% (active)
OCCCNc1nc2ccc(Cl)cc2c2ccccc12	7%	5%	23.6%	2%	2%	12.4%	6%	3%	25.7%	5%	1%	2.7%	-3%	-4%	23.8%	-1%	5%	70.5% (active)
CCOC(=N)CCCSSc1ccc(N=[N+]=[N-])cc1	15%	99% (active)	98.7% (active)	-15%	99% (active)	99.2% (active)	-5%	97% (active)	99% (active)	-7%	97% (active)	98.5% (active)	-7%	99% (active)	98.8% (active)	-3%	99% (active)	99.2% (active)
O=C(O)CCSSCCCCCS(=O)O	-5%	-4%	54.9%	4%	10%	-1.9%	-1%	0%	7.95%	-10%	-22%	1%	-3%	9%	13%	0%	9%	13%
Oc1c(I)cc(Cl)c2cccnc12	64%	96% (active)	97.2% (active)	63%	97% (active)	98.3% (active)	46%	97% (active)	97.8% (active)	72% (active)	98% (active)	96.8% (active)	39%	96% (active)	98.8% (active)	74% (active)	95% (active)	98% (active)
N#CC(C#N)=C1CCC(CC2CCCCC2)CC1 (configuration not stated)	-117%	96% (active)	98.6% (active)	-49%	96% (active)	98.6% (active)	-60%	96% (active)	98% (active)	-56%	97% (active)	98.5% (active)	-58%	97% (active)	98% (active)	-92%	96% (active)	98.5% (active)
O=C1C=CC(=O)N1c1cccc(F)c1	96% (active)	99% (active)	99.7% (active)	97% (active)	100% (active)	99.8% (active)	93% (active)	99% (active)	99.7% (active)	82% (active)	99% (active)	98.8% (active)	98% (active)	100% (active)	99.6% (active)	88% (active)	100% (active)	99.4% (active)
CCCCNC(C)(C)COC(=O)/C=C/c1ccc(OCCCC)cc1	6%	79% (active)	89.2% (active)	-2%	47%	56.2%	3%	86% (active)	75.8% (active)	3%	79% (active)	80% (active)	4%	75% (active)	86.6% (active)	0%	81% (active)	89.2% (active)
Cc1ccc(SSCCCCCS(=O)O)cc1	1%	24%	49.5%	4%	60%	23.1%	3%	54%	42.9%	-5%	34%	58%	10%	88% (active)	84.4% (active)	6%	49%	77.5% (active)
CC#Cc1cc2c(cc1O)CC[C@@H]1[C@@H]2CC[C@]2(C)[C@@H](O)CC[C@@H]12	39%	99% (active)	84.7% (active)	22%	100% (active)	90.3% (active)	24%	99% (active)	88.5% (active)	20%	99% (active)	72.4% (active)	26%	99% (active)	87.7% (active)	29%	99% (active)	93.3% (active)
CCCN=Cc1cnc(C#N)c(N)n1	4%	4%	19%	4%	0%	-3.9%	-1%	4%	4.6%	1%	1%	71.5% (active)	-2%	-1%	17.3%	11%	2%	32.5%
Cc1ccc([PH+](CC[PH+](c2ccccc2)c2ccccc2)c2ccc(C)cc2)cc1.Cc1ccc([PH+](CC[PH+](c2ccccc2)c2ccccc2)c2ccc(C)cc2)cc1.[Pt]	40%	88% (active)	88.8% (active)	26%	91% (active)	90.7% (active)	33%	95% (active)	91.3% (active)	34%	93% (active)	89.8% (active)	29%	94% (active)	90.7% (active)	39%	93% (active)	88.5% (active)
CSC(SC)(C(=O)O)c1cc(-c2c(Cl)cccc2Cl)no1	3%	27%	39%	2%	42%	44%	7%	48%	95.5% (active)	-1%	-5%	17.1%	13%	73% (active)	51.6%	0%	36%	84.4% (active)
CN1C(=O)C2N(C(=O)C1(C)S)c1ccccc1C2(C)C (configuration not stated)	-5%	37%	47.7%	-4%	29%	32.5%	-3%	41%	15.7%	-14%	49%	-17.6%	-4%	25%	10.3%	-1%	32%	24.8%
Cc1occc1C(=S)Nc1ccc(Cl)c(C(=O)OCC(C)C)c1	28%	59%	61.3%	19%	45%	55.1%	34%	71% (active)	58.8%	25%	71% (active)	57.6%	30%	78% (active)	57.1%	33%	73% (active)	41.3%
CC(C)(N=Nc1ccc([N+](=O)[O-])cc1)[N+](=O)[O-]	26%	97% (active)	95.8% (active)	12%	99% (active)	53.6%	18%	98% (active)	83.3% (active)	15%	99% (active)	97.2% (active)	21%	99% (active)	47.4%	23%	99% (active)	96.7% (active)
CC1=C(C(=O)Nc2cccc(Cl)c2)C(c2ccccc2O)C(C(=O)Nc2cccc(Cl)c2)=C(C)N1	25%	25%	55.6%	14%	14%	65%	9%	9%	56.5%	10%	10%	59.2%	12%	12%	57.9%	25%	25%	32.3%
CCCCC(=O)N/N=C/c1ccc([N+](=O)[O-])s1	9%	93% (active)	97% (active)	7%	94% (active)	96% (active)	8%	95% (active)	94.5% (active)	1%	38%	90.8% (active)	-2%	94% (active)	95.7% (active)	7%	97% (active)	97% (active)
COc1ccc2nc3cc([N+](=O)[O-])ccc3c(NNc3ccc([N+](=O)[O-])cc3)c2c1	2%	2%	58%	2%	-4%	36.9%	3%	-4%	65%	-5%	-15%	30.9%	2%	-5%	55.2%	5%	0%	66.2%
